Values joined by “and” are separate entries in the source; they are usually repeats but may differ in a detail not shown here. Equal entries are not always repeated. Records with an inconclusive call do not appear. Active and inactive are the calls of the source. Unless noted, calls follow the shape of the dose curve; as a rule, active = well fitted curve in the direction sought with a large enough effect; inconclusive = small, poorly fitted or top-dose-only effect, or another doubt; inactive = no such curve, though single readings can be large; an effect the other way counts as inactive or inconclusive.
Assays:
[1] = Cell Viability - HepG2 (AID 433; calls by dose curve;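 also: potency is read from the fitted curve at half-maximal effect; potency for ATP loss meaning cytotoxicity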); settings: qHTS
Procedure, shortened: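 Cytotoxicity is scored as loss of intracellular ATP in HepG2 cells exposed to compounds for 40 h. Concentration-response curves, normalized to DMSO and 100 uM tamoxifen, give AC50 values.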

[2] = Cell Viability - Mesenchymal (AID 546); settings: mesenchymal cells viability, qHTS; activity change, negative = cytotoxicity: at 91.7 µM (top of the series);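 also: cells exposed to compound for 40 hours before reading; 0% = DMSO only and -100% = 100 µM tamoxifen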
Procedure, shortened: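 Normal human renal glomerulus-derived kidney mesenchymal cells, 1000 per well in complete medium, were treated with compounds for 40 hr at 37 °C. Viability was read as intracellular ATP by CellTiter-Glo luminescence; AC50 values came from Hill-equation fits of qHTS concentration-response data.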

[3] = Cell Viability - LYMP1-003 - Assay at 40 hr (AID 964); settings: LYMP1-003 lymphoblastoid viability; series mostly up to 92.2 µM; also: % is scaled to controls: 0 for no effect and ±100 for the full control effect; nearly all actives have a fitted effect of over 60% in size
Procedure, shortened: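 LYMP1-003 human lymphoblastoid cells, 2500/well, preincubated 5 h at 37 C, then treated with compound for 40 h at 37 C. Intracellular ATP read by CellTiter-Glo luminescence after 30 min at room temperature; AC50 from Hill-equation fits.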

[4] = Cell Viability - LYMP2-013 (AID 970); settings: LYMP2-013 lymphoblastoid cells viability; series mostly up to 92.2 µM;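 also: 0% = DMSO only and full inhibition = tetraoctylammonium bromide control; nearly all actives have a fitted effect of over 55% in size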
Procedure, shortened: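 Human lymphoblastoid LYMP2-013 cells, 2500/well, treated 24 h at 37 C in complete medium; viability as intracellular ATP by CellTiter-Glo luminescence after 30 min. AC50 from Hill fits of qHTS concentration-response.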

[5] = Cell Viability - LYMP2-017 (AID 972); settings: LYMP2-017 lymphoblastoid cell viability; series mostly up to 92.2 µM; also: % is scaled to controls: 0 for no effect and ±100 for the full control effect; nearly all actives have a fitted effect of over 55% in size
Procedure, shortened: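 LYMP2-017 human lymphoblastoid cells (2500/well) settled 5 hr at 37 C, then exposed to compound 24 hr at 37 C in complete medium. Viability taken as intracellular ATP by CellTiter-Glo luminescence after 30 min at RT; AC50 from Hill fits.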

[6] = Cell Viability - LYMP2-021 (AID 974); settings: LYMP2-021 lymphoblastoid cells viability; series mostly up to 92.2 µM;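 also: compound exposure lasts 24 hours at 37 °C; % is scaled to controls: 0 for no effect and ±100 for the full control effect; nearly all actives have a fitted effect of over 55% in size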
Procedure, shortened: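 Human lymphoblastoid LYMP2-021 cells, 2500/well in complete medium, treated 24 hours at 37 C. Intracellular ATP by CellTiter-Glo luminescence (30 min, RT); AC50 from Hill fits of concentration-response.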

[7] = Cell Viability - LYMP2-023 (AID 975); settings: LYMP2-023 lymphoblastoid cell viability; series mostly up to 92.2 µM;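 also: cellular ATP measured by luciferase luminescence as viability proxy; plate controls were DMSO only for no effect and 92 µM tetraoctylammonium bromide control for full effect; nearly all actives have a fitted effect of over 55% in size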
Procedure, shortened: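 LYMP2-023 human lymphoblastoid cells, 2500/well, preincubated 5 hr at 37 C, then compound-treated 24 hr at 37 C in complete medium. CellTiter-Glo luminescence (ATP) after 30 min at room temperature; AC50 from Hill-equation fits; tetraoctylammonium bromide positive control.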

[8] = Cell Viability - LYMP2-025 (AID 976); settings: LYMP2-025 lymphoblastoid cell viability; series mostly up to 92.2 µM;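 also: plate controls were DMSO only for no effect and tetraoctylammonium bromide control for full effect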
Procedure, shortened: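 Human lymphoblastoid LYMP2-025 cells, 2500/well, exposed 24 h at 37 C in complete medium in 1536-well qHTS. Viability as cellular ATP by CellTiter-Glo luminescence; AC50 from Hill fits of concentration-response data.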

[9] = Cell Viability - LYMP2-002 (AID 977); settings: LYMP2-002 lymphoblastoid cell viability, qHTS; series mostly up to 92.2 µM;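 also: plate controls were DMSO only for no effect and 92 µM tetraoctylammonium bromide for full effect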
Procedure, shortened: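 Luminescent ATP readout (CellTiter-Glo, 30 min room temperature) after 24 h compound exposure at 37 C of a human lymphoblastoid line, 2500 cells/well. AC50 values derived by standard Hill fitting of qHTS concentration-response data.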

[10] = Cell Viability - LYMP2-012 (AID 982); settings: LYMP2-012 lymphoblastoid cell viability qHTS; series mostly up to 92.2 µM
[11] = Cell Viability - LYMP2-014 (AID 983); settings: LYMP2-014 lymphoblastoid cells, viability qHTS; series mostly up to 92.2 µM;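 also: plate controls were DMSO only for no effect and 92 µM tetraoctylammonium bromide for full effect; nearly all actives have a fitted effect of over 50% in size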
Procedure, shortened: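 LYMP2-014 human lymphoblastoid cells, 2500/well, treated 24 h at 37 C in complete medium; viability by CellTiter-Glo ATP luminescence after 30 min at room temperature. AC50 from Hill fits of qHTS concentration-response; tetraoctylammonium bromide positive control.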

[12] = Cell Viability - LYMP2-016 (AID 984); settings: LYMP2-016 lymphoblastoid cell viability, qHTS; series mostly up to 92.2 µM
Procedure, shortened: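 Acute toxicity in a Coriell human lymphoblastoid line is scored as loss of intracellular ATP over 24 h of treatment in complete medium. CellTiter-Glo signal is fitted across concentrations with the Hill equation to give AC50.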

[13] = Cell Viability - LYMP2-018 (AID 985); settings: LYMP2-018 lymphoblastoid cells, viability (qHTS); series mostly up to 92.2 µM;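 also: compound exposure lasted 24 hr at 37 °C; plate controls were DMSO only for no effect and tetraoctylammonium bromide at 92 µM for full effect; nearly all actives have a fitted effect of over 50% in size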
Procedure, shortened: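 Human lymphoblastoid LYMP2-018 cells, 2500/well, settled 5 hr at 37 C then exposed to compound 24 hr at 37 C; intracellular ATP measured by CellTiter-Glo luminescence. AC50 from Hill-equation concentration-response fits.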

[14] = Cell Viability - LYMP2-020 (AID 986); settings: series mostly up to 92.2 µM
Procedure, shortened: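 Human lymphoblastoid LYMP2-020 cells (2500/well) preincubated 5 h at 37 C, then treated 24 h at 37 C. Viability measured as intracellular ATP by CellTiter-Glo luminescence after 30 min at room temperature; AC50 from Hill fits.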

[15] = Cell Viability - LYMP2-022 (AID 987); settings: LYMP2-022 lymphoblastoid cell viability; series mostly up to 92.2 µM
Procedure, shortened: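 LYMP2-022 lymphoblastoid cells (2500/well, complete medium) were treated with compounds for 24 hours at 37 C; intracellular ATP was then read by CellTiter-Glo luminescence after 30 min at room temperature. AC50 values were derived from Hill-equation fits.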

[16] = Cell Viability - LYMP2-024 (AID 988); settings: LYMP2-024 lymphoblastoid cell viability; series mostly up to 92.2 µM;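 also: plate controls were DMSO only for no effect and 92 µM tetraoctylammonium bromide for full effect; nearly all actives have a fitted effect of over 60% in size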
Procedure, shortened: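 Human lymphoblastoid LYMP2-024 cells (2500/well) rested 5 hr, then treated with compound for 24 hr at 37 C in complete medium. Viability was measured as intracellular ATP by CellTiter-Glo luminescence. AC50 values came from Hill-equation fits.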

[17] = Cell Viability - LYMP1-002 - Assay at 40 hr (AID 994); settings: LYMP1-002 lymphoblastoid cell viability; series mostly up to 92.2 µM;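 also: 0% = DMSO only and full inhibition = 92 µM tetraoctylammonium bromide; nearly all actives have a fitted effect of over 60% in size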
Procedure, shortened: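 LYMP1-002 human lymphoblastoid cells (2500/well, complete medium) were treated with compounds for 40 hr at 37 C. Intracellular ATP was measured by CellTiter-Glo luminescence, and AC50 values came from Hill-equation fits of concentration-response data; tetraoctylammonium bromide was the positive control.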

[18] = qHTS assay for small molecule antagonists of retinoid X receptor alpha signaling (AID 588546; active = well fitted inhibition curve with a large enough effect in the signal ratio, with a control signal flat, not every such curve was filed as active; the % refers to the signal ratio;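 also: cells stimulated with 9-cis-retinoic acid as agonist; % is scaled to controls: 0 for no effect and ±100 for the full control effect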); settings: HEK293T RXRa-UAS-bla, beta-lactamase ratio, antagonist mode; measured here: W530 green channel, cytotoxicity proxy
Procedure, shortened: (§1)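 Beta-lactamase reporter inhibition, read as CCF4 fluorescence ratio (ex 405, em 460/530 nm) after 2 h at RT. HEK293T UAS-bla cells, 2500/well, were stimulated with 9-cis-RA at 500 or 100 nM final alongside test compound for 18 h at 37 C.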

[19] = target: Retinoic acid receptor RXR-alpha (Homo sapiens) (UniProt P19793); assay: as above; settings: HEK293T RXRa-UAS-bla, beta-lactamase ratio, antagonist mode
Procedure, shortened: as §1

[20] = qHTS assay for environmental chemicals that activate the Aryl hydrocarbon Receptor (AhR) signaling pathway (AID 651777); settings: 1A2-DRE human hepatoma cells, luciferase, 24 h; activation: stronger effect = higher value; also: % of control where 0% means no effect; nearly all actives have a fitted effect of over 15% in size
Procedure, shortened: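 Human hepatoma 1A2-DRE cells stably carrying a DRE/CYP1A2 promoter–luciferase reporter, 1,200 cells/well, exposed to compound 24 hr at 37 C. Luciferase read by One-Glo luminescence after 30 min at room temperature; increased signal marks AhR activation.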

Chain of Retinoic acid receptor RXR-alpha (Homo sapiens) (P19793 whole entry, looked up): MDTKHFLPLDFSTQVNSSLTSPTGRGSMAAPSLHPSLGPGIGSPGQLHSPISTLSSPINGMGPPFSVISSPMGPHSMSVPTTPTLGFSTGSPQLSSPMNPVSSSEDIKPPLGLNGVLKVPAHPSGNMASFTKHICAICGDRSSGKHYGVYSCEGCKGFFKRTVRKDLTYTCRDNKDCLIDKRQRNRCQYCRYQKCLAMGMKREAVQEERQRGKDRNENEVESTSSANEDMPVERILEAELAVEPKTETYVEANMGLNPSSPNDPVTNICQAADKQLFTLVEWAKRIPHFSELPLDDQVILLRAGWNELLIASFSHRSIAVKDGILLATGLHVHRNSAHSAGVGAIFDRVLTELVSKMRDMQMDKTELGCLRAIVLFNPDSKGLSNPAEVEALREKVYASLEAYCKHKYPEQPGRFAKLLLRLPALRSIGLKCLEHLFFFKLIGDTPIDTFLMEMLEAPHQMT

CCCCNCC
inactive: Potency [1] > 92 µM | Potency [2] | Potency [3] | Potency [4] | Potency [5] | Potency [6] | Potency [7] | Potency [8] | Potency [9] | Potency [10] | Potency [11] | Potency [12] | Potency [13] | Potency [14] | Potency [15] | Potency [16] | Potency [17] | max response [19] 4.6% | activation [20] -0.56%
-20.9%: max response [18]

O=[N+]([O-])c1cccc(I)c1
inactive: Potency [1] > 92 µM | Potency [2] | Potency [3] | Potency [4] | Potency [5] | Potency [6] | Potency [7] | Potency [8] | Potency [9] | Potency [10] | Potency [11] | Potency [12] | Potency [13] | Potency [14] | Potency [15] | Potency [16] | Potency [17] | max response [19] -4.26% | activation [20] 0.159%
-5.01%: max response [18]

CCCC(=O)OC(=O)CCC
-8.03% and -4.72%: max response [18]
inactive: Potency [1] > 92 µM | Potency [2] | Potency [3] | Potency [4] | Potency [5] | Potency [6] | Potency [7] | Potency [8] | Potency [9] | Potency [10] | Potency [11] | Potency [12] | Potency [13] | Potency [14] | Potency [15] | Potency [16] | Potency [17] | max response [19] 2.23% and 15.8% | activation [20] 0.206% and -0.322%

C[Si](C)(C)Cl
3.42%: max response [18]
inactive: Potency [1] > 92 µM | Potency [2] | Potency [3] | Potency [4] | Potency [5] | Potency [6] | Potency [7] | Potency [8] | Potency [9] | Potency [10] | Potency [11] | Potency [12] | Potency [13] | Potency [14] | Potency [15] | Potency [16] | Potency [17] | max response [19] 16.7% | activation [20] 1.28%

CC(/C=C/C=C(C)/C=C/C(=O)O)=C\C=C\C=C(C)\C=C\C=C(C)\C=C\C(=O)O
inactive: Potency [1] > 92 µM | Potency [2] | Potency [3] | Potency [4] | Potency [5] | Potency [6] | Potency [7] | Potency [8] | Potency [9] | Potency [11] | Potency [12] | Potency [13] | Potency [14] | Potency [16] | Potency [17] | max response [19] 16.8% | activation [20] 9.06%
-20%: max response [18]

NC(=O)Nc1nc2ccccc2[nH]1
inactive: Potency [1] > 92 µM | Potency [2] | Potency [3] | Potency [4] | Potency [5] | Potency [6] | Potency [7] | Potency [8] | Potency [9] | Potency [10] | Potency [11] | Potency [12] | Potency [13] | Potency [14] | Potency [15] | Potency [16] | Potency [17] | max response [19] 1.58% | activation [20] 5.33%
-1.95%: max response [18]

Nc1cnn([C@@H]2O[C@H](CO)[C@@H](O)[C@H]2O)c(=O)n1
inactive: Potency [1] > 92 µM | Potency [2] | Potency [3] | Potency [4] | Potency [5] | Potency [6] | Potency [7] | Potency [8] | Potency [9] | Potency [10] | Potency [11] | Potency [12] | Potency [13] | Potency [14] | Potency [15] | Potency [16] | Potency [17] | max response [19] -17.1%
8.26%: max response [18]

Nc1cc([N+](=O)[O-])ccc1O
inactive: Potency [1] > 92 µM | Potency [2] | Potency [3] | Potency [4] | Potency [5] | Potency [6] | Potency [7] | Potency [8] | Potency [9] | Potency [10] | Potency [11] | Potency [12] | Potency [13] | Potency [14] | Potency [15] | Potency [16] | Potency [17] | max response [19] 2.5% and -26.6% | activation [20] 12.6% and 2.53%
-1.99% and 10.2%: max response [18]

CC(=O)CC(=O)Nc1ccccc1
10.1% and 20.6%: max response [18]
inactive: Potency [1] > 92 µM | Potency [2] | Potency [3] | Potency [4] | Potency [5] | Potency [6] | Potency [7] | Potency [8] | Potency [9] | Potency [10] | Potency [11] | Potency [12] | Potency [13] | Potency [14] | Potency [15] | Potency [17] | max response [19] -1.7% and -15.3% | activation [20] 1.24% and 1.64%

O=[N+]([O-])c1ccccc1Nc1ccccc1
inactive: Potency [1] > 92 µM | Potency [2] | Potency [3] | Potency [4] | Potency [5] | Potency [6] | Potency [7] | Potency [8] | Potency [9] | Potency [10] | Potency [11] | Potency [12] | Potency [13] | Potency [14] | Potency [15] | Potency [16] | Potency [17] | max response [19] 0.845% | activation [20] 1.93%
-9.17%: max response [18]

Clc1nc2ccccc2nc1Cl
-14.8%: max response [18]
inactive: Potency [1] > 92 µM | Potency [2] | Potency [3] | Potency [7] | Potency [8] | Potency [9] | Potency [11] | Potency [12] | Potency [13] | Potency [17] | max response [19] 31% | activation [20] 0.0222%

C=CC(=O)CC
inactive: Potency [1] > 92 µM | Potency [2] | Potency [3] | Potency [4] | Potency [5] | Potency [6] | Potency [7] | Potency [8] | Potency [9] | Potency [10] | Potency [11] | Potency [12] | Potency [13] | Potency [14] | Potency [15] | Potency [16] | Potency [17] | max response [19] 10.2% | activation [20] 1.17%
8.25%: max response [18]

From PubChem BioAssay (NCATS)
